The list is not random: actives were taken first. Their share in the collection is about 2.9%.
CRFR2-BP ag – agonists of human CRF-binding protein/CRF-R2 receptor complex. HEK293 CRF-R2/CRF-BP, calcium dye fluorescence (FLIPR); percent of saturating CRF peptide response. activation, % at 13.2 µM. 350,000 compounds, 0.46% hits;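 active = activation of at least 50%, plus an integration ratio under a set limit after plate pattern correction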;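 note: plate controls were neutral control wells without compound for no effect and CRF at EC100 for full effect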
ABCB6 inh 2 – blocks the human ABCB6 transporter; 360,000 compounds, 0.19% hits; K562-ABCB6 porphyrin accumulation, flow cytometry, 1 h; hits give low values; fluorescence ratio to DMSO, % at 10 µM; Q9NP58; AID 602162;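 active = fluorescence ratio to DMSO below 75%, the collection mean minus 3 SD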;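 note: signal is porphyrin accumulated inside mitochondria; 100% equals median channel fluorescence of DMSO control wells; lower ratio means ABCB6 inhibition with less porphyrin fluorescence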
MEKK3 PB1 HTS – modulators (inhibitors or enhancers) of MEK5 binding to human MEKK3 PB1 domain | bead-based flow cytometry, Alexa488-MEK5 binding to MEKK3; actives lie on both sides; 0 = blocked by unlabeled MEK5, 100 = vehicle | binding response (% of control), % at 10 µM | 290,000 compounds, 1.4% hits | Q99759;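 active = binding response more than 3 SD above or below the average of its plate-row segment, actives on both sides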;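 note: Alexa488 bead fluorescence after subtracting the streptavidin-only scavenger bead signal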
Target sequence (Q99759 whole entry, looked up, the tested form may be a part): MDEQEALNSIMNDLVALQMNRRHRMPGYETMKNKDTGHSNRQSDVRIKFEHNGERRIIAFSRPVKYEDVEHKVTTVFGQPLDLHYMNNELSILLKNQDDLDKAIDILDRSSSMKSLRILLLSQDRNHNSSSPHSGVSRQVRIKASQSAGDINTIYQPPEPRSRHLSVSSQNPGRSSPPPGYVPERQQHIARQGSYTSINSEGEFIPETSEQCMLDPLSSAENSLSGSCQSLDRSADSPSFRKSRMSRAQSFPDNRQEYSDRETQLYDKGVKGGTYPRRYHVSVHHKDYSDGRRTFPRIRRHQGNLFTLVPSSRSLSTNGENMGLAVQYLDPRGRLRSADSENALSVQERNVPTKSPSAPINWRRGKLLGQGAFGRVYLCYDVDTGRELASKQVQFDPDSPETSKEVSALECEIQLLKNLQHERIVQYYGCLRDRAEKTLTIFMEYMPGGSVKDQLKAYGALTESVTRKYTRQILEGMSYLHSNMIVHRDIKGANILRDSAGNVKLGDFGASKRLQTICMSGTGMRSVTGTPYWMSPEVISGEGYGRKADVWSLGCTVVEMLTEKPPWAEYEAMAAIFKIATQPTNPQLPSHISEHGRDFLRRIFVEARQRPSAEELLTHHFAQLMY
MEKK2mut PB1 HTS – signal of MEK5 binding to mutant human MEKK2 PB1 domain. bead flow cytometry, Alexa488-MEK5 binding to MEKK2 mutant. AID 1530. 290,000 compounds, 0.35% hits. percent response, % at 10 µM; in the data active = percent response above about 24%, passing the limit was not always enough
MEKK2wt PB1 HTS – raises or lowers MEK5 binding to wildtype human MEKK2 PB1 domain; Q9Y2U5; bead flow cytometry, Alexa488-MEK5 binding to MEKK2 WT; actives lie on both sides; binding response (% of control), % at 10 µM; 290,000 compounds, 1.1% hits; in the data active = binding response below about 67% or above about 130%
CRFR2-BP antag – antagonists of CRF-binding protein/CRF-R2 receptor complex | HEK293 CRF-R2/CRF-BP, CRF-induced calcium fluorescence | inhibition, % at 11.8 µM | 350,000 compounds, 0.59% hits;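 active = inhibition of the ligand-induced calcium signal above about 50% at the single tested concentration, limit read from the data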
The depositor's hits bear a star; i = inactive; x = no result given; [ ] = dose if it differs, or a comment.

SMILES	CRFR2-BP ag	ABCB6 inh 2	MEKK3 PB1 HTS	MEKK2mut PB1 HTS	MEKK2wt PB1 HTS	CRFR2-BP antag
CNC(=S)NCCc1c[nH]c2ccc(OC)cc12	0.0	91.0	101.0	0.0	97.0	2.0
O=C1NCCCCC1NS(=O)(=O)c1ccccc1 (stereo not drawn)	0.9	98.0	104.0	7.0	105.0	-1.5
CCc1nc2nc(C)c(NS(=O)(=O)c3ccc(C4CCCCC4)cc3)c(=O)n2[nH]1	-1.1	99.0	100.0	-8.0	95.0	15.6
CCN(C(=O)c1ccccc1F)c1nc(-c2ccc(OC)cc2)cs1	2.9	109.0	103.0	0.0	104.0	5.8
COc1cc(OC)cc(C(=O)NCc2n[nH]c(=S)n2-c2ccccc2)c1	2.0	89.0	98.0	-2.0	96.0	-3.0
COc1ccccc1C(=O)NC(=S)/C=C1/N(C)c2ccccc2C1(C)C	-0.3	723.0	103.0	-1.0	94.0	14.5
CCCCC(=O)OCC(=O)C1(O)Cc2c(O)c3c(c(O)c2C(OC2CC(NC(=O)C(F)(F)F)C(O)C(C)O2)C1)C(=O)c1c(OC)cccc1C3=O (stereo not drawn)	32.5	i	x	x	x	-67.4
Cc1ccc(Cl)cc1N1CCN(C(=O)Cc2c(C(=O)O)[nH]c3ccccc23)CC1	-1.9	78.0	94.0	-3.0	95.0	58.1*
CCN(CC)CCNC(=O)C1CCN(S(=O)(=O)c2c(C)noc2/C=C/c2ccccc2F)CC1	2.3	101.0	107.0	11.0	136.0*	-11.9
CCOC(=O)c1ccc[n+](C(C)C(=O)c2ccc(-c3ccccc3)cc2)c1 (stereo not drawn)	-2.8	92.0	108.0	5.0	111.0	6.1
N=C1/C(=C/c2cccs2)C(=O)N=C2SN=C(SCc3ccccc3)N12	14.8	102.0	93.0	-9.0	84.0	101.8*
CC(C)CC(=O)Nc1ccc(C(=O)COC(=O)Cc2n[nH]c(=O)c3ccccc23)cc1	51.4*	99.0	x	x	x	-20.1
COc1ccc(C(=S)N2CCOCC2)cc1OC(=O)c1ccc(C)cc1	-0.9	96.0	101.0	-5.0	97.0	-0.6
CN(C)c1ccc(C(CNS(=O)(=O)c2ccc3ccccc3c2)c2c[nH]c3ccccc23)cc1 (stereo not drawn)	0.5	98.0	104.0	-1.0	107.0	6.7
Cc1nc(-c2c(C(F)(F)F)noc2-c2ccc(O)cc2O)cs1	-8.1	82.0	99.0	8.0	96.0	54.2*
CC(=O)c1cc(C#N)c(N(C)Cc2ccccc2)nc1C	-3.9	96.0	101.0	1.0	99.0	25.5
COCCNC(=S)N/N=C/c1ccc(-c2ccc([N+](=O)[O-])cc2)o1	70.0*	112.0	100.0	2.0	99.0	-62.5
Cc1ccc(C(=O)NC(=S)NNC(=O)c2cccc([N+](=O)[O-])c2)cc1	79.3*	96.0	102.0	-1.0	104.0	20.5
COc1ccc(CCNCc2ccc(OCc3ccccc3)cc2)cc1	3.9	98.0	104.0	13.0	136.0*	-6.5
O=S(=O)(Cc1ccccc1)Oc1ccccc1	-0.4	97.0	101.0	1.0	97.0	12.1
C=CCOc1nc2c(c(=O)n(Cc3ccc(Cl)c(Cl)c3)c(=O)n2C)n1C	-1.6	105.0	98.0	-2.0	95.0	50.6*
CC(C)(C)c1ccc(OCC(=O)NNC(=O)CCc2ccccc2)cc1	-1.0	103.0	x	x	x	-10.3
CC(=O)Cc1cc(O)c2ccccc2c1OC(=O)c1ccc(Br)cc1	-1.8	99.0	98.0	-2.0	94.0	67.6*
CC(=O)Nc1ccc(NC(=O)C(C)OC(=O)C23CC4CC(CC(Cl)(C4)C2)C3)cc1 (stereo not drawn)	-1.2	100.0	x	x	x	2.9
Cc1ccc(NS(=O)(=O)c2ccc(C(=O)N3CCCC(C(F)(F)F)C3)cc2)cc1 (stereo not drawn)	70.8*	95.0	x	x	x	-27.6
SMILES	CRFR2-BP ag	ABCB6 inh 2	MEKK3 PB1 HTS	MEKK2mut PB1 HTS	MEKK2wt PB1 HTS	CRFR2-BP antag
Cc1noc(C)c1COC(=O)Cc1ccc(Cl)c(Cl)c1	-2.2	98.0	x	x	x	62.5*
CCOc1ccccc1C(=O)NCC(=O)NCC(c1ccco1)N1CCCCC1 (stereo not drawn)	2.6	96.0	x	x	x	-2.3
Cc1ccc(C(=O)C2=C(O)C(=O)N(c3ncccn3)C2c2ccccc2F)o1 (stereo not drawn)	0.7	106.0	102.0	9.0	102.0	1.7
O=C(CCNC(=O)c1ccco1)Nc1ccc(OC(F)F)cc1	1.0	92.0	100.0	3.0	105.0	1.9
CC12CCC(=O)N1C(C(=O)N1CCN(c3cccc(Cl)c3)CC1)CS2 (stereo not drawn)	-1.6	94.0	x	x	x	-7.2
CCC(NC(=S)NC1CCCCC1)c1ccc(C)cc1 (stereo not drawn)	x	97.0	104.0	-2.0	103.0	x
CC(=O)c1ccc2c(c1)c(C#N)c1ccccc1[n+]2[O-]	101.4*	100.0	92.0	-6.0	96.0	-60.8
CCOC(=O)c1c(C)[nH]c(C(=O)N/N=C/c2ccc(Br)cc2)c1C	-1.1	74.0*	110.0	32.0	119.0	-57.0
COc1cccc(CN2CCC(C(=O)Nc3ccc(-c4cccc(C)c4)cc3)CC2)c1O	-0.2	95.0	98.0	22.0	133.0	-13.7
O=C(COC(=O)CNC(=O)c1ccc(Cl)c([N+](=O)[O-])c1)NNC(=O)c1ccccc1F	-1.0	100.0	x	x	x	13.2
COc1ccc(C(=O)N2CCCC(C)(C(=O)NS(=O)(=O)C3CC3)C2)c(OC)c1 (stereo not drawn)	x	93.0	x	x	x	x
COc1cccc2c1C(=O)c1c(O)c3c(c(O)c1C2=O)C[C@](O)(C(C)=O)C[C@H]3O[C@@H]1C[C@@H](N)[C@@H](O)[C@@H](C)O1	64.4*	575.0	x	x	x	-66.0
CN(Cc1ccccc1)C(=O)c1nc[nH]c1C(=O)N(C)Cc1ccccc1	-0.8	100.0	x	x	x	2.8
CCCCCCC(NC(=O)c1ccc(C)cc1)C(=O)O (stereo not drawn)	-1.3	100.0	x	x	x	-6.0
N#Cc1cccc(C(c2nnnn2C2CCCC2)N2CCCCCC2)c1 (stereo not drawn)	5.5	99.0	103.0	6.0	107.0	53.2*
Cc1ccc(C)c(OCC(O)CN2CCC(CN3C(=O)c4cccc5cccc(c45)C3=O)CC2)c1 (stereo not drawn)	-0.1	94.0	112.0	6.0	162.0*	-22.1
CCOc1ccc(NC(=O)[C@@H](NC(=O)c2ccccc2)[C@@H](C)CC)cc1	0.3	105.0	105.0	4.0	102.0	62.7*
COC(=O)CSC1=NS(=O)(=O)c2ccccc21	-10.2	97.0	103.0	8.0	104.0	91.6*
O=C(CN1N=C(c2ccccc2)CCC1=O)NCc1ccco1	x	x	109.0	-1.0	96.0	x
O=C(NN=Cc1c(O)ccc2ccccc12)c1ccncc1	148.7*	106.0	x	x	x	-101.7
Cc1ccc(-c2csc3nnc(SCC(=O)N4CCN(Cc5ccccc5)CC4)n23)cc1	-5.5	102.0	96.0	0.0	101.0	66.1*
Cc1ccc(N(C(=O)Cn2nnc(-c3ccccc3)n2)C(C(=O)NC2CCCCC2)c2ccccn2)cc1C (stereo not drawn)	-2.7	100.0	90.0	-2.0	91.0	55.9*

Bioassay records as filed in PubChem BioAssay.
